PvdQ inh: P. aeruginosa PvdQ acylase inhibitors, primary screen, biochemical, fluorescence, plate reader and imaging, single point; 0.063% of 340,000 active; inhibition, % at 10 µM; purified PvdQ acylase; in the data active = inhibition above about 30%, passing the limit was not always enough; inconclusive = no clear call, values can overlap the other calls;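 note: 0% = vehicle neutral wells and 100% = reference inhibitor wells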
Wnt act: Wnt/beta-catenin pathway activators, primary screen, cell-based, plate reader, single point | Wnt/beta-catenin reporter cell assay, activator | activation, % at 9.35 µM | 1.2% of 300,000 active; in the data active = activation above about 30%, passing the limit was not always enough; inconclusive = no clear call, values can overlap the other calls;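 note: 0% = neutral control wells and 100% = positive control wells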
MITF TRPM1 HTS: activators of MITF-driven TRPM1 promoter reporter, primary screen, cell-based, SK-MEL-5, luciferase, single point; SK-MEL-5 TRPM1-promoter luciferase, 24 h; % of positive control, neutral wells = 0; AID 588334, 2011; activation, % at 12.5 µM; 0.75% of 300,000 active;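 active = mean activation of at least 80% with every replicate also reaching 80%; inconclusive = mean reaches 80% but some replicate falls short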;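 note: 0% = neutral control wells and 100% = parthenolide positive control wells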
Glyco luc inh: increase of ERlucT glycosylation luciferase signal, primary screen, N-linked glycosylation inhibitor project, D54 ERlucT cells, luminescence, set 2 | AID 588692, 2011 | 0.23% of 360,000 active | D54 ERlucT glycosylation luciferase reporter, 24 h; percent of 100 nM tunicamycin response | reporter increase, % at 12.5 µM;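 active = mean luciferase reporter signal, scaled so untreated is 0 and the glycosylation-blocking control 100, at or above a set limit in every replicate; inconclusive = mean reaches the limit but not every replicate does; inactive = mean below the limit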;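 note: luciferase carries N-glycosylation sites so blocking glycosylation raises the light; 0% = median of neutral control wells and 100% = median of 100 nM tunicamycin wells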
Vif inh: HIV Vif self-association inhibitors, primary screen, imaging, HEK293T, single point; inhibition, % at 7.49 µM; HEK293T cells, Vif self-association by quenched fluorescence, 24 h; AID 602346, 2012; 0.35% of 340,000 active; in the data active = inhibition above about 50%, passing the limit was not always enough; inconclusive = no clear call, values can overlap the other calls; inactive = below about 31%
esBAF inh: Bmi1 luciferase reporter increase in mESCs, primary screen, esBAF inhibitor project, mouse ES cells, Bmi1 luciferase knock-in, single point | 24 h; 100% = twice the neutral-well signal | reporter increase, % at 12.5 µM | 2% of 350,000 active; in the data active = activation above about 40%; inconclusive = no clear call, values can overlap the other calls;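 note: 0% = median of the plate's neutral control wells and 100% = double that signal; a rise in the Bmi1 reporter signal indicates esBAF inhibition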
Starred values were filed as active, the others as inactive; i = inactive; ? = inconclusive; / = no result shown. Hits are enriched below; roughly 2.9% of the tested compounds scored in any of these assays.

SMILES | PvdQ inh | Wnt act | MITF TRPM1 HTS | Glyco luc inh | Vif inh | esBAF inh
COc1cccc(-c2nc3ccc(C(=O)NC(C)Cc4cccnc4)cc3o2)c1 (stereo unspecified) | 8 | 23 | 40 | -4 | 5 | 54*
C[C@H]1CCCCO[C@@H](CN(C)S(=O)(=O)c2ccc(Cl)cc2)[C@@H](C)CN([C@@H](C)CO)C(=O)c2cc(NS(=O)(=O)c3ccc(F)cc3)ccc2O1 | / | / | / | / | / | -1
O=C(C[n+]1cc(-c2ccc(F)cc2)n2c1CCC2)c1cccs1 | -23 | -2 | / | -1 | -2 | 46*
Cc1ccc(S(=O)(=O)n2nc(-c3ccco3)nc2SCc2ccccc2)cc1 | -12 | / | 47 | 1 | 5 | 48*
C/C=C/c1ccc([C@@H]2[C@@H](CO)N(C(C)=O)[C@H]2CN(CC)C(=O)CN(C)C)cc1 | / | / | / | / | / | -2
O=C(OCc1nc2ccsc2c(=O)[nH]1)c1ccc(Cl)nc1 | -13 | 41* | -8 | 1 | -13 | -1
COc1ccc2nc(NC(=O)Nc3ccccc3OC)sc2c1 | -13 | 12 | 32 | 3 | 2 | /
c1ccc(CSc2ccc(-c3cccnc3)nn2)cc1 | -9 | -1 | 89* | 0 | -4 | 59*
CC(C)c1ccc(NC(=O)C2=NNC(=O)CC2)cc1 | -15 | ? | 78 | -4 | 3 | /
Cc1ccc(N2CN=C(c3ccccc3)NC2=S)cc1 | -11 | / | 60 | 0 | 0 | 57*
O=C(/C=C(\Nc1cccc(Cl)c1F)c1ccccc1)c1ccccc1 | / | 47* | / | / | / | /
COc1ccc2nc(C)cc(Nc3ccc(N4CCN(C)CC4)cc3)c2c1 | 12 | -2 | -96 | 67* | -10 | -4
O=C(C=Cc1ccco1)c1ccco1 | -4 | 1 | 16 | 3 | ? | -2
CCC(=O)N1C[C@@H](C)[C@H](OC)CN(C)C(=O)c2cc(NC(=O)COC)ccc2OC[C@H]1C | / | / | / | / | / | -2
CNC(=O)C[C@H]1CC[C@@H]2[C@H](COC[C@H](O)CN2S(=O)(=O)c2ccccc2Cl)O1 | / | / | / | / | / | -6
Oc1[nH]c2ccccc2c1/C=N/N1CCCCC1 | -1 | 2 | 0 | 3 | 8 | /
C=CCNC(=O)C1CC(=O)N(c2ccc(OCC(=O)Nc3ccccc3)cc2)C1 (stereo unspecified) | -6 | ? | ? | -3 | -2 | 53*
COc1cccc2cc(-c3nc4ccccc4o3)c(=O)oc12 | 3 | 42* | 36 | -5 | 6 | 19
Oc1[nH]c(N=C2N=c3ccccc3=N2)c2ccccc12 | -17 | 29 | -29 | 117* | i | 11
CCOC(=O)c1sc(=NC(=O)c2c(F)cccc2F)n(C)c1C | 2 | 13 | 50 | 5 | 4 | 54*
O=C(Nn1cnc2ccccc2c1=O)c1c(F)cccc1F | 2 | 44* | -9 | 0 | 0 | -6
O=S(=O)(Nc1nc2ccccc2nc1N1CCc2ccccc2C1)c1ccc(Cl)cc1 | 9 | 41* | 6 | -12 | -7 | /
CCc1ccc(OCC(=O)NC2CCCCC2)c(Br)c1 | -1 | 27 | 101* | -7 | -22 | ?
Cc1nn(-c2ccccc2)c(N)c1N=Nc1ccccc1 | 4 | 0 | 43 | -7 | -2 | /
COc1cccc(C=NN2CCCCCC2)c1OC | -17 | -3 | 54 | 0 | -2 | 45*
SMILES | PvdQ inh | Wnt act | MITF TRPM1 HTS | Glyco luc inh | Vif inh | esBAF inh
Clc1ccc(Nc2nc(-c3cccnc3)cs2)cc1 | -2 | / | 23 | 0 | ? | 54*
CCCC#Cc1cnc2c(c1)C(=O)N([C@@H](C)CO)C[C@@H](C)[C@@H](CN(C)C(=O)C1CCCCC1)O2 | / | / | / | / | / | -6
COc1ccc(C(=O)Nc2cc(Cl)ccc2OC(=O)c2ccc(OC)cc2)cc1 | -9 | / | 64 | -7 | 4 | 69*
C[C@H]1CN([C@@H](C)CO)C(=O)CCCn2cc(nn2)CO[C@H]1CN(C)Cc1ccc2c(c1)OCO2 | / | / | / | / | / | -7
CCOc1ccc(NC(=O)C(=S)NC2CCCCC2)cc1 | -3 | -1 | 136* | 0 | 1 | /
OCCCCCN=c1cc(-c2ccccc2)oc2ccc(Cl)cc12 | -5 | / | 3 | 51* | -6 | 78*
CCCCSc1nc(CCC)cc(=O)[nH]1 | -8 | / | / | 1 | 4 | /
CNc1oc(-c2ccc(OCc3ccccc3)cc2)nc1C#N | -8 | / | 75 | -3 | 6 | 69*
COc1ccc(Nc2nc(-c3sc(C)nc3C)cs2)c(OC)c1 | 21 | -2 | / | ? | -2 | 7
O=C(N[C@H]1CC[C@H](CCNS(=O)(=O)c2cccc(Cl)c2)O[C@H]1CO)c1ccncc1 | / | / | / | / | / | -1
C[C@@H]1CN([C@H](C)CO)C(=O)c2cc(NC(=O)CCC(F)(F)F)ccc2O[C@@H]1CN(C)Cc1ccc(C(F)(F)F)cc1 | / | / | / | / | / | -3
C[C@H]1CN([C@@H](C)CO)C(=O)CCCn2nncc2CO[C@@H]1CN(C)S(=O)(=O)c1ccccc1F | / | / | / | / | / | 0
O=c1oc(-c2ccc(F)cc2)nc2ccsc12 | 70* | 4 | -14 | 3 | -8 | 14
COc1ccc(CNC(=O)Cn2cccc2C(=O)c2ccccc2C)cc1 | 15 | 12 | 67 | -2 | -1 | 47*
C[C@H]1CN([C@@H](C)CO)C(=O)Cc2cc(NC(=O)Nc3ccccc3)ccc2O[C@H]1CN(C)S(=O)(=O)c1ccc(F)cc1 | / | / | / | / | / | 8
Nc1ncnc(N)c1N=Nc1ccccc1 | -11 | 1 | -15 | -15 | -3 | -20
C[C@H](CO)N1C[C@H](C)[C@H](CN(C)S(=O)(=O)c2ccc(F)cc2)Oc2ccc(NC(=O)NC3CCCCC3)cc2CC1=O | / | / | / | / | / | 6
CCc1nc2ccccc2[nH]1 | 4 | 1 | -10 | 0 | 2 | 2
C[C@@H]1CN([C@@H](C)CO)C(=O)c2cccc(NS(=O)(=O)c3ccc(F)cc3)c2O[C@@H]1CN(C)C | / | / | / | / | / | 1
COc1cccc(OC)c1C(=O)Nc1nc2cc3c(cc2s1)OCO3 | 0 | 6 | 14 | 1 | 2 | -8
